Assay outcomes (PubChem BioAssay)
KCNH2 WT inh – inhibitors of human wildtype KCNH2 potassium channel; Q12809; U2OS, BacMam KCNH2, thallium flux FluxOr; hits give low values; 340,000 tested, 0.37% active; activity change, % at 1.84 µM;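 active = maximum activity change below -70%; inconclusive = maximum activity change between -70% and -50%; inactive = maximum activity change above -50%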
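U2OS cells were transduced with wild-type KCNH2 virus (2.03 x 10^8 / mL) for 4 h at room temperature, then cultured overnight at 37 C. Thallium flux was read with FluxOr dye. Rate constants were normalized to DMSO controls.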
USP1 inh – blocks the human USP1/UAF1 deubiquitinase complex. O94782. recombinant USP1/UAF1, Ub-Rhodamine cleavage fluorescence. Potency, µM (highest dose often 57.1 µM), for inactives: at the top dose activity change, negative = inhibition, actives largely listed as inhibitors. 390,000 tested, 0.23% active. AID 743255; active = well fitted inhibition curve with a large enough effect; inconclusive = small, poorly fitted or top-dose-only effect; inactive = no such curve, though single readings can be large or run the other way; note: potency is the fitted concentration of half-maximal effect; nearly all actives have a fitted effect of over 60% in size
Target sequence (O94782 whole entry, looked up): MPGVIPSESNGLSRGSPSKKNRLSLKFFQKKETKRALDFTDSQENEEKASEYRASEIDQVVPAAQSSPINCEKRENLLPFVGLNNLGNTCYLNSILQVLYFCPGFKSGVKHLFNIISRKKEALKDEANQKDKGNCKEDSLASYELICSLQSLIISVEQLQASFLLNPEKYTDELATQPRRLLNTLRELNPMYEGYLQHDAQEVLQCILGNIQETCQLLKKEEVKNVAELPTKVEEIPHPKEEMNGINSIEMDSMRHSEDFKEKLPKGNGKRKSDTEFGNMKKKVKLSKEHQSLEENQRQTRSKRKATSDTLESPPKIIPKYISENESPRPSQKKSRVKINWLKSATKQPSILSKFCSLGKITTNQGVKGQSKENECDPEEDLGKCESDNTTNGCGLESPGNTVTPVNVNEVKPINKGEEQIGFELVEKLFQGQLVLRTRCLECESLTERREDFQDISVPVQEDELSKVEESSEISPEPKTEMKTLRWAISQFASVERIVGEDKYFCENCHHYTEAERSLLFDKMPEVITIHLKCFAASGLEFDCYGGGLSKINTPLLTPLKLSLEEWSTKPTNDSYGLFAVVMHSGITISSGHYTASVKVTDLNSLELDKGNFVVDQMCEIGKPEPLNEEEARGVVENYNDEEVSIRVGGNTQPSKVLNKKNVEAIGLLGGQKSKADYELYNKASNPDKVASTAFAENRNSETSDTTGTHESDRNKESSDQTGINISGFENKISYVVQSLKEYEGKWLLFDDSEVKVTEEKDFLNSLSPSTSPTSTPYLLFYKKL
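USP1/UAF1 complex (1 nM) preincubated 15 min at room temperature with compound, then Ub-Rho substrate (150 nM final) added. Kinetic fluorescence at 480/540 nm over 6 reads at 60 s intervals; 50 mM HEPES pH 7.8, 0.5 mM EDTA, 0.1 mg/ml BSA, 1 mM TCEP, 0.01% Tween-20.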
Giardia kill – kills Giardia lamblia | AID 540267 | activity change, % at 7.66 µM, hits read low | Giardia lamblia trophozoite viability | 340,000 tested, 0.15% active; in the data active = activity change below about -80%; inconclusive = between about -30% and that limit;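 note: parasites exposed to compound for two days anaerobically before the ATP read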
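Trophozoite viability was measured as ATP-dependent luminescence, read 15-30 min after reagent addition. Before that, parasites at 100 cells/well were exposed to compounds for 48 h, anaerobically, at 37 deg C.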
KCNH2 3.1 block – inhibitors of human KCNH2 3.1 potassium channel isoform; U2OS KCNH2 3.1, thallium flux FluxOr; hits give low values; activity change, % (tested at about 1.8 µM); 340,000 tested, 0.95% active; AID 720553;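 active = maximum activity change below -70%; inconclusive = maximum activity change from -70% to -50%; inactive = maximum activity change above -50%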;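 note: thallium influx rate constant from kinetic fluorescence after stimulation buffer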
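We transduce U2OS cells with the mutant 3.1 virus, culture them overnight, load FluxOr with Red40 quencher for 45 min, then add stimulation buffer and read kinetically for 2 min to derive a normalized rate constant.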
FBPA coupling cs – inhibits coupling enzyme system, counter-screen for aldolase hits | AID 2472 | activity change, negative = inhibition, % at 58.2 µM, hits read low | 290,000 tested, 0.67% active | coupling enzyme system counterscreen, AmpLite Red fluorescence; in the data active = activity change below about -30%
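Compounds tested against the coupling enzymes alone at 57.5 uM final; readout was AmpLite Red fluorescence (525/598 nm) after 20 min at RT.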
Numbers without * were called inactive; ? = inconclusive; nt = no result given. Hits are enriched below; roughly 1.7% of the tested compounds scored in any of these assays. % is set by controls: 0 for no effect and ±100 for the full control effect.

SMILES	KCNH2 WT inh	USP1 inh	Giardia kill	KCNH2 3.1 block	FBPA coupling cs
C=CCOC(=O)/C(=C/c1cccc2ccccc12)NC(=O)c1ccccc1	-274.7*	-18.5%	2.2	-25.4	-5.7
COC(=O)/C(=C\C(=O)c1ccc([N+](=O)[O-])cc1)Nc1ccc(OC)cc1	-5.7	-3.8%	1.1	-77.2*	-0.4
CC(C)N(CCNCC(O)COc1ccc(C(C)(C)c2ccccc2)cc1)C(C)C (configuration not stated)	-95.7*	0.7%	-21.6	?	4.4
O=C(Nc1ccccc1Oc1cccnc1)C1CCCN(C/C=C/c2ccccc2)C1 (configuration not stated)	-19.2	2.7%	-4.3	-85.0*	nt
CC(C)CC(CSc1ccc(Br)cc1)N1CCN(CCc2ccccc2)CCC1=O (configuration not stated)	nt	nt	0.1	nt	2.4
C/C=C1/NN(CCCN2CCN(c3cccc(Cl)c3)CC2)C(=O)N1CCOc1ccccc1	nt	nt	nt	nt	0.3
CCN(Cc1ccccc1)C(=O)c1c(C)oc2ncn(C)c(=O)c12	nt	-0.2%	nt	nt	nt
CCOc1cccc2sc(N(CCN(C)C)C(=O)c3cc4ccccc4cc3OC)nc12	-16.9	-7.7%	-0.5	-78.9*	-5.4
Cc1ccc(C)c(CN2C(=O)c3ccccc3S(=O)(=O)c3ccc(C(=O)Nc4ccccc4C(F)(F)F)cc32)c1	nt	-19.1%	nt	nt	nt
CCc1ccc(S(=O)(=O)/N=C2\C=CC(=O)c3ccccc32)cc1	nt	nt	nt	nt	-49.7*
Cc1[nH][nH]c(=O)c1C(c1ccc(-c2cccc(C(=O)O)c2)o1)c1c(C)[nH][nH]c1=O	-3.7	?	-6.3	0.0	-30.9*
COc1ccc(Cc2noc(CN3CCN(C4CCc5ccccc5C4)CC3)n2)cc1OC (configuration not stated)	5.2	?	-1.1	-7.2	1.3
Cc1ccc(NC(=O)c2nc[nH]c2C(=O)Nc2ccc(C)cc2)cc1	-192.3*	-11.1%	-1.4	10.0	0.5
CCOc1ccc(-c2nc(C#N)c(NCC3CCCO3)o2)cc1 (configuration not stated)	-1.5	-8.2%	1.1	6.4	0.1
CCOc1ccc(NC(=O)CSc2nnc3c(n2)[nH]c2ccc(S(=O)(=O)N4CCCCC4)cc23)cc1	nt	nt	-22.8	nt	nt
COc1ccc(-c2nc(Cn3c(SCc4ccc(C)cc4)nc4ccncc43)c(C)o2)cc1OC	-46.4	-25.2%	-27.7	-122.2*	-0.7
S=C(Nc1ccc2nc(-c3ccccn3)c(-c3ccccn3)nc2c1)N1CCOCC1	-9.1	-19.9%	-14.9	-0.5	-41.2*
Cc1cc(NC(=O)Nc2nnc(N(C)Cc3ccccc3)s2)ccc1Br	nt	31.6µM*	nt	nt	nt
Cn1c(N/N=C/c2cc3ccccc3nc2Cl)nc2ccccc21	1.0	?	-87.8*	-4.6	-1.7
CCN(CC)S(=O)(=O)c1cccc(C(=O)OCC(=O)Nc2ccc3c(c2)c2ccccc2n3CC)c1	-119.1*	-4.3%	-3.7	9.2	2.3
CC(=O)Nc1ccc(N2CCCC2)cc1	-2.1	-6.7%	-12.5	2.1	-31.5*
COc1ccc(CCNC(=O)c2c(Cl)ccc(Cl)c2OC)cc1OC	-1.0	-20.7%	9.9	-96.5*	6.0
Cc1ccccc1NC(=O)C1CCN(S(=O)(=O)c2ccccc2)CC1	nt	-14.9%	nt	nt	nt
Cc1ccc([N+](=O)[O-])cc1S(=O)(=O)N1CCn2cccc2C1c1ccc(F)c(F)c1 (configuration not stated)	nt	-8.7%	nt	nt	nt
N[C@@H](CCCCNC(=O)CCCC[C@@H]1SC[C@H]2NC(=O)N[C@H]12)C(=O)O	nt	nt	nt	nt	-0.6
SMILES	KCNH2 WT inh	USP1 inh	Giardia kill	KCNH2 3.1 block	FBPA coupling cs
Cc1cccc(-c2cc3nc(C)cc(C)n3n2)c1	-5.9	-8.1%	-12.9	-19.3	-4.4
Cc1cccc(NC(=O)C(Cc2ccccc2)N2Cc3ccccc3C2=O)c1C (configuration not stated)	nt	-5.7%	nt	nt	nt
COc1ccc(NC(=O)C2CCN(C(=O)[C@@H]3Cc4ccccc4CN3)CC2)cc1	15.7	-2.2%	2.4	-113.7*	1.5
CCOC(=O)C(/C(C)=N/NC(=O)c1ccccc1[N+](=O)[O-])C(C)C (configuration not stated)	-0.3	-7.6%	-11.9	-82.9*	0.1
CCOC(=O)C1=C(C)NC(=O)CC1c1cc2c(cc1[N+](=O)[O-])OCO2 (configuration not stated)	-3.3	-24.0%	-0.4	-0.3	-53.0*
COc1ccc(CNc2ccc3cn[nH]c3c2)c(OC)c1OC	4.7	?	-2.1	-3.5	-46.9*
N#Cc1c(N2CCCC2)nc(N)c2c(N)nc(N3CCCC3)cc12	4.7	0.316µM*	-6.2	-7.3	-36.2*
COc1ccc(CC2(CO)CCN(Cc3cnn(-c4ccccc4)c3)CC2)cc1	-45.3	-4.5%	-8.1	-89.2*	-0.7
CCOc1ccc(Nc2oc(/C=C/c3ccc(OC)c(OC)c3)nc2C#N)cc1	nt	9.3%	nt	nt	nt
Clc1ccc2c(N/N=C/c3ccc(Br)cc3)ccnc2c1	3.0	-21.0%	-95.6*	?	4.1
Cc1ccc2c(c1)-c1onc(C(=O)N3CCN(c4cc(Cl)ccc4C)CC3)c1CO2	nt	-7.9%	nt	nt	nt
Nc1c(Cl)cc(C2=NCCn3c2c2ccc(C(F)(F)F)cc2[n+]3[O-])cc1Cl	-1.6	-10.3%	-93.8*	2.2	nt
CCOc1ccc(NC(=S)Nc2ccc3nsnc3c2)cc1	0.9	28.2µM*	-26.0	11.5	-28.0
CCCCCn1c(NC(=O)c2ccco2)c(S(=O)(=O)c2ccc(C)cc2)c2nc3ccccc3nc21	-5.0	?	4.1	-11.3	-14.8
COc1ccc2c(c1)OC[C@H]1[C@H]2N2C(=O)CN(Cc3ccc(C)cc3)C(=O)[C@@]2(C)[C@H]1c1ccccc1	-5.4	-29.4%	-7.2	-88.9*	nt
COc1cccc(CN=c2c([N+](=O)[O-])nn(-c3ccccc3C)n2O)c1	18.6	2.8%	-108.7*	3.0	1.6
C=CN1CCCC1=O	nt	nt	nt	nt	0.9
O=C(CSc1nnc2[nH]c(=O)cc(-c3ccccc3)n12)Nc1cc(C(F)(F)F)ccc1Cl	nt	4.1%	nt	nt	nt
CN1CCN(C(=O)/C(=C/c2ccc(F)cc2)NC(=O)c2ccccc2)CC1	-22.5	-2.6%	5.5	-90.8*	-0.3
O=C1CSC(=S)N1/N=C/c1cc(Br)c(O)c(Br)c1	-1.6	17.8µM*	-11.7	-11.1	-1.4
COC(=O)[C@@]12CCCN1[C@H](c1ccc(-c3cccc(Cl)c3)c(OC)c1)[C@H]1C(=O)N(C)C(=O)[C@H]12	-0.6	-12.7%	10.3	-100.1*	nt
N#C/C(=C\c1cn(CCOc2ccccc2F)c2ccccc12)C(=O)NCc1cccs1	2.9	-4.1%	-8.0	-3.7	2.6
CC(C)[C@H](NC(=O)c1cccc(S(=O)(=O)N2CCOCC2)c1)C(=O)OCC(=O)Nc1cccc(Br)c1	-5.2	-7.1%	-1.7	-2.7	nt
CC(=O)N1CCN(C(=O)c2cccc(S(=O)(=O)Nc3c(C)n(C)n(-c4ccccc4)c3=O)c2)CC1	5.3	-6.2%	3.0	21.0	nt
Nc1ncnc2c1ncn2[C@@H]1O[C@H](C(=O)N2CCN(CC(=O)Nc3cccc4c3CNC4=O)CC2)[C@@H](O)[C@H]1O	nt	nt	nt	nt	-1.7
